Experimental data reported in PubChem BioAssay (NCI).
This is part of a sample that, as a whole, favours compounds with a hit. Of some 79,000 tested, about 15% had one in any assay. Active and inactive are the calls of the source. Rule as the data show it: active = growth inhibition above about 70%; inactive = the rest.

Tests used:
[1] = NCI Yeast Anticancer Drug Screen. Data for the rad50 strain (AID 155);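 also: 0% = growth of vehicle-only cultures of the same strain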; conditions: S. cerevisiae rad50 strain growth inhibition, active compounds read high
Procedure, shortened: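 Compounds were tested on a yeast strain with an engineered DNA damage repair alteration; the reported value is growth inhibition normalised to vehicle treatment.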

[2] = NCI Yeast Anticancer Drug Screen. Data for the mec2-1 strain (AID 157); conditions: S. cerevisiae mec2-1 strain, active compounds read high
Procedure, shortened: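 Strain: mec2-1 (DNA repair/cell cycle alteration). Compound exposure, then growth measured; inhibition expressed relative to vehicle.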

[3] = NCI Yeast Anticancer Drug Screen. Data for the sgs1 mgt1 strain (AID 161);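 also: 0% = growth of cultures given vehicle only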; conditions: S. cerevisiae sgs1 mgt1 strain, active compounds read high
Procedure, shortened: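 Inhibition of yeast growth, normalised to vehicle-treated controls, is reported for a strain bearing genetic alterations in DNA damage repair.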

[4] = NCI Yeast Anticancer Drug Screen. Data for the cln2 rad14 strain (AID 165);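 also: 0% = growth equal to vehicle treated cultures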; conditions: S. cerevisiae cln2 rad14 strain, active compounds read high
Procedure, shortened: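 Compounds are applied to the cln2 rad14 yeast strain, and growth is then compared with that of vehicle-treated cultures to give inhibition.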

[5] = NCI Yeast Anticancer Drug Screen. Data for the bub3 strain (AID 167); conditions: S. cerevisiae bub3 mutant strain, active compounds read high
Procedure, shortened: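 Growth of a checkpoint-deficient yeast mutant is measured after compound exposure. Values represent inhibition relative to vehicle.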

[6] = NCI Yeast Anticancer Drug Screen. Data for the mlh1 rad18 strain (AID 175); conditions: S. cerevisiae mlh1 rad18 strain growth inhibition, active compounds read high
Procedure, shortened: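 Read-out is yeast growth inhibition, calculated against vehicle-only controls. The compound was applied to a strain engineered with DNA damage repair alterations.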

[7] = at 5.0 µM (retest, dose inferred, filed as 0.5)
[8] = at 50.0 µM (retest, dose inferred, filed as 5.0)

Measured: growth inhibition

CC(=O)OC/C=C/CCCOC(C)=O
inactive: [1]; [7] -15% | [1]; [8] 4% | [2]; [7] -12% | [2]; [8] -17% | [2]; at 50.0 µM 64.3% | [3]; [7] -7% | [3]; [8] 5% | [4]; [7] 38% | [4]; [8] 31% | [5]; [7] 17% | [5]; [8] 19% | [6]; [7] 5% | [6]; [8] -5% | [6]; at 50.0 µM 62.6%
active: [1]; at 50.0 µM 77.8% | [3]; at 50.0 µM 84% | [4]; at 50.0 µM 77.9% | [5]; at 50.0 µM 80.3%

CCCCCC[C@@H](O)C/C=C\CCCCCCCC(=O)OCCCC
active: [4]; at 50.0 µM 75.8%
inactive: [1]; [7] -2% | [1]; [8] -7% | [1]; at 50.0 µM 23.6% | [2]; [7] -4% | [2]; [8] -7% | [2]; at 50.0 µM 26.1% | [3]; [7] -1% | [3]; [8] -5% | [3]; at 50.0 µM 23.6% | [4]; [7] -3% | [4]; [8] -8% | [5]; [7] -6% | [5]; [8] -7% | [5]; at 50.0 µM 24.6% | [6]; [7] 0% | [6]; [8] 1% | [6]; at 50.0 µM 23.9%

O=c1[nH]c(Cc2ccccc2)nc2c1sc1nc3ccccc3n12
inactive: [1]; [7] 36% | [1]; at 50.0 µM 25.2% | [2]; [7] 9% | [2]; [8] 56% | [2]; at 50.0 µM -1.95% | [3]; [7] 19% | [3]; at 50.0 µM -34.2% | [4]; [7] 28% | [4]; at 50.0 µM -2.85% | [5]; [7] 8% | [5]; at 50.0 µM -33.4% | [6]; [7] 18% | [6]; at 50.0 µM -7.45%
active: [1]; [8] 86% | [3]; [8] 92% | [4]; [8] 81% | [5]; [8] 89% | [6]; [8] 83%

CC1(C)N=C(N)N=C(N)N1c1cccc(OCc2cccc(N)c2)c1
inactive: [1]; [7] -2% | [1]; [8] 1% | [1]; at 50.0 µM 15.8% | [2]; [7] 12% | [2]; [8] -5% | [2]; at 50.0 µM 5.65% | [3]; [7] -7% | [3]; [8] 1% | [3]; at 50.0 µM -8.35% | [4]; [7] 13% | [4]; [8] -9% | [4]; at 50.0 µM 65.5% | [5]; [7] -20% | [5]; [8] -4% | [5]; at 50.0 µM -36.9% | [6]; [7] 5% | [6]; [8] 1% | [6]; at 50.0 µM 9.1%

CCCCCCCCCCN(CCCCCCCCCC)CC(O)c1cc(-c2ccccc2)nc2ccccc12 (configuration not stated)
active: [1]; [8] 74% | [3]; [8] 93%
inactive: [1]; [7] -1% | [1]; at 50.0 µM 36.2% | [2]; [7] -2% | [2]; [8] 34% | [2]; at 50.0 µM 21.9% | [3]; [7] -22% | [3]; at 50.0 µM 38.8% | [4]; [7] 0% | [4]; [8] 26% | [4]; at 50.0 µM -18.1% | [5]; [7] 0% | [5]; [8] 58% | [5]; at 50.0 µM 26.9% | [6]; [7] 4% | [6]; [8] 57% | [6]; at 50.0 µM 55%

CC(/C=C/NNC1=NC(c2ccccc2)C(c2ccccc2)=NN1)Sc1ccccc1N (configuration not stated)
active: [1]; at 50.0 µM 92.8% | [2]; at 50.0 µM 93.2% | [3]; at 50.0 µM 90.7% | [4]; at 50.0 µM 90.8% | [5]; at 50.0 µM 92.9% | [6]; at 50.0 µM 91.3%
inactive: [1]; [7] 43% | [1]; [8] 43% | [2]; [7] 22% | [2]; [8] 22% | [3]; [7] 31% | [3]; [8] 31% | [4]; [7] 18% | [4]; [8] 18% | [5]; [7] 25% | [5]; [8] 25% | [6]; [7] 17% | [6]; [8] 17%

CC1(C)OC(C(COC(=O)c2ccc([N+](=O)[O-])cc2)OS(=O)(=O)c2ccc([N+](=O)[O-])cc2)C(C(SCc2ccccc2)SCc2ccccc2)O1 (configuration not stated)
active: [1]; [8] 97% | [2]; [8] 99% | [3]; [8] 98% | [4]; [8] 92% | [5]; [8] 99% | [6]; [8] 98%
inactive: [1]; [7] 12% | [1]; at 50.0 µM 43.6% | [2]; [7] 1% | [2]; at 50.0 µM 33.5% | [3]; [7] 4% | [3]; at 50.0 µM 46.6% | [4]; [7] -9% | [4]; at 50.0 µM 7.75% | [5]; [7] -2% | [5]; at 50.0 µM 15.3% | [6]; [7] 8% | [6]; at 50.0 µM 67%

O=C(Nc1cc(Cl)ccc1Cl)Nc1ccc(Cl)cc1C(=O)c1ccccc1
inactive: [3]; [7] 27%
active: [1]; [7] 98% | [1]; [8] 99% | [1]; at 50.0 µM 84.9% | [2]; [7] 97% | [2]; [8] 98% | [2]; at 50.0 µM 91.6% | [3]; [8] 95% | [3]; at 50.0 µM 88.9% | [4]; [7] 73% | [4]; [8] 92% | [4]; at 50.0 µM 88% | [5]; [7] 71% | [5]; [8] 87% | [5]; at 50.0 µM 79.3% | [6]; [7] 100% | [6]; [8] 99% | [6]; at 50.0 µM 88.2%

c1ccc2c(c1)CCCc1cc3ccccc3nc1-2
active: [1]; [8] 96% | [1]; at 50.0 µM 84.8% | [2]; [8] 98% | [2]; at 50.0 µM 92.8% | [3]; [8] 96% | [3]; at 50.0 µM 93% | [4]; [8] 96% | [4]; at 50.0 µM 92% | [5]; [8] 97% | [5]; at 50.0 µM 91.9% | [6]; [8] 96% | [6]; at 50.0 µM 89.7%
inactive: [1]; [7] 27% | [2]; [7] -30% | [3]; [7] -1% | [4]; [7] -12% | [5]; [7] 18% | [6]; [7] -36%
